Experimental findings from PubChem BioAssay (Tox21) are described below.

Experiment [1] is described as follows: qHTS assay to identify small molecule agonists of the sonic hedgehog signaling (Shh) pathway - cell viability counter screen (AID 1259366). Note: nearly all actives have a fitted effect of over 50% in size. In short, it runs like this:
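Compounds in DMSO were pin-transferred onto 3T3 Gli1-Luc cells that had settled 4hr; plates then stood 24hr at 37C and 5% CO2. One hour before the end, CellTiter-Fluor was added and fluorescence recorded.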

Experiment [2] in a line: qHTS assay to identify small molecule antagonists of the sonic hedgehog signaling (Shh) pathway - cell viability counter screen (AID 1259367). Note: nearly all actives have a fitted effect of over 55% in size. In short, it runs like this:
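NIH/3T3-derived Gli1-Luc reporter cells, 2,000/well, plated 4 hr before compound addition, then stimulated with conditioned medium for 24 hr at 37C. Viability measured in the same wells by CellTiter-Fluor fluorescence, reagent added at 23 hr for 1 hr.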
(In general: qHTS replaces the single test concentration by a dilution series.)

Experiment [3] in a line: qHTS assay to identify small molecule agonists of the sonic hedgehog signaling (Shh) pathway (AID 1259368; calls by dose curve; note: series mostly up to about 92 µM; nearly all actives have a fitted effect of over 15% in size). In short, it runs like this: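 NIH/3T3-derived 3T3Gli1-Luc cells carrying a stably integrated Gli1 response element–firefly luciferase reporter were plated, left 4 hr at 37 C, then given compounds in DMSO for 24 hr. Luminescence was read 30 min after adding luciferase reagent.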

Experiment [4] has as its target Estrogen receptor beta (Homo sapiens) (UniProt Q92731). Briefly: qHTS assay to identify small molecule agonists of the estrogen receptor beta (ER-beta) signaling pathway (AID 1259377; active = well fitted activation curve with a large enough effect in the signal ratio in the repeat runs, not every such curve was filed as active; the % refers to the signal ratio; note: potency is the fitted concentration of half-maximal effect). In short, it runs like this: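 qHTS in ER-beta-UAS-bla HEK293T cells: 6 hr settling, then 16 hr compound at 37C, then LiveBLAzer substrate 2 h at RT before fluorescence reading.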
Experiment [5] has the same target. Briefly: qHTS assay to identify small molecule antagonists of the estrogen receptor beta (ER-beta) signaling pathway (AID 1259378; active = well fitted inhibition curve with a large enough effect in the signal ratio in the repeat runs, not every such curve was filed as active; the % refers to the signal ratio). In short, it runs like this:
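ER-beta-UAS-bla HEK293T cells in 2% charcoal-stripped FBS medium treated with compound plus 1nM final 17-beta-estradiol for 16 hr at 37C. Beta-lactamase reporter read by FRET substrate fluorescence after 2 hours at room temperature.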

A short description of experiment [6]: qHTS assay to identify small molecule agonists of the androgen receptor (AR) signaling pathway in the presence of an antagonist - cell viability counter screen (AID 1259379). Note: series mostly up to about 92 µM; nearly all actives have a fitted effect of over 25% in size. In short, it runs like this: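 MDA-kb2 human breast carcinoma cells (stable MMTV-luciferase, AR/GR responsive) were seeded 3,000 cells/well, pre-incubated 5 hr at 37C without CO2, then given 3.0uM nilutamide and compounds at 15 concentrations for 16 hr. Viability was read by CellTiter-Fluor fluorescence.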

A short description of experiment [7]: qHTS assay to identify small molecule agonists of the estrogen receptor beta (ER-beta) signaling pathway - cell viability counter screen (AID 1259380). Note: nearly all actives have a fitted effect of over 30% in size. In short, it runs like this:
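ER-beta-UAS-bla HEK293T cells in medium with 2% charcoal-stripped FBS were preincubated 6 hr at 37C, dosed with compound in DMSO for 16 hr, then after the bla read, CellTiter-Glo was added for 30 min at room temperature; luminescence recorded.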

A short description of experiment [8]: qHTS assay to identify small molecule antagonists of the estrogen receptor beta (ER-beta) signaling pathway - cell viability counter screen (AID 1259382). Note: series mostly up to about 92 µM; nearly all actives have a fitted effect of over 55% in size. In short, it runs like this: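 ER-beta-UAS-bla HEK293T cells (2,000/well, 2% charcoal-stripped FBS) were pre-incubated 6 hr at 37C, then given compound plus 1nM final 17-beta-estradiol for 16 hr. Viability was read in the same wells by CellTiter-Glo luminescence after 30 min at room temperature.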

Experiment [9] addresses Estrogen receptor (Homo sapiens) (UniProt P03372). The experiment is described as follows: qHTS assay to identify small molecule agonists of the estrogen receptor alpha (ER-alpha) signaling pathway in the presence of an antagonist (AID 1259383; calls by dose curve; note: top concentration of the series differs between compounds; nearly all actives have a fitted effect of over 15% in size). In short, it runs like this:
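VM7Luc4E2 cells (endogenous full-length ER-alpha, 4×ERE-luciferase) were precultured 5 days in phenol red-free medium with 10% charcoal-stripped FBS, given 10.0nM ICI-182,780 (final), then treated with compounds at 15 concentrations for 22hr at 37C; luminescence read with ONE-Glo.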

The nature of experiment [10]: qHTS assay to identify small molecule agonists or antagonists of the thyroid stimulating hormone receptor (TSHR) signaling pathway - wild type cell line counter screen (AID 1259384; calls by dose curve). In short, it runs like this:
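Wild-type Hek293 cells, 800/well, 18 h at 37C, then compound with Ro20-1724 for 30 min RT. cAMP by HTRF (cAMP-d2/anti-cAMP cryptate), 1 h RT, fluorescence read. 15 concentrations, triplicates.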

Experiment [11] has as its target Thyrotropin receptor (Homo sapiens) (UniProt P16473). The experiment is described as follows: qHTS assay to identify small molecule antagonists of the thyroid stimulating hormone receptor (TSHR) signaling pathway (AID 1259385; calls by dose curve; note: nearly all actives have a fitted effect of over 20% in size). In short, it runs like this: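 TSHR-HEK293 cells (800/well) plated 18 h, then compounds with Ro20-1724 and TSH at 1.5 ng/mL final, 30 min at room temperature. cAMP quantified by HTRF (cAMP-d2/anti-cAMP-cryptate, 1 h); 15 concentrations in triplicate.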

Experiment [12] in a line: qHTS assay to identify small molecule agonists of the estrogen receptor alpha (ER-alpha) signaling pathway in the presence of an antagonist - cell viability counter screen (AID 1259386).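 Note: series mostly up to about 92 µM; cells exposed to compounds for 22 h at 37 °C before the viability read; nearly all actives have a fitted effect of over 30% in size.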 In short, it runs like this: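 VM7Luc4E2 cells (endogenous full-length ER-alpha, 4×ERE-luciferase) were held 5 days in phenol red-free medium with 10% charcoal-stripped FBS, plated, then given 10.0nM ICI-182,780 and compounds at 15 concentrations for 22hr at 37C; viability read by CellTiter-Fluor fluorescence.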

Experiment [13] has as its target Progesterone receptor (Homo sapiens) (UniProt P06401). Briefly: qHTS assay to identify small molecule antagonists of the progesterone receptor (PR) signaling pathway (AID 1346795; active = well fitted inhibition curve with a large enough effect in the signal ratio in the repeat runs, not every such curve was filed as active; the % refers to the signal ratio). In short, it runs like this:
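Fluorescence intensity measured 2 hr after adding beta-lactamase FRET substrate to PR-UAS-bla HEK293T cells that had been co-treated 16 hr with compound and 1 nM R5020 (final concentration) in 2% charcoal-stripped FBS.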

A short description of experiment [14]: qHTS assay to identify small molecule antagonists of the progesterone receptor (PR) signaling pathway - cell viability counter screen (AID 1346798). Note: series mostly up to about 92 µM; nearly all actives have a fitted effect of over 50% in size. In short, it runs like this:
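CellTiter-Glo luminescence; PR-UAS-bla HEK293T, 3,000 cells/well; compound + R5020, 16 hr, 37C/5% CO2; 30 min RT before read.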

A short description of experiment [15]: qHTS assay to identify small molecule antagonists of the TGF-beta/Smad signaling pathway - cell viability counter screen (AID 1346824). Note: nearly all actives have a fitted effect of over 50% in size. In short, it runs like this: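 SBE-bla HEK 293T cells, incubated overnight, then compound plus 0.25 ng/mL TGF-beta1 (stock added) for 5 hr at 37 C. Viability was read in the same wells by CellTiter-Glo luminescence after 30 min at room temperature.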

Experiment [16] in a line: qHTS assay to identify small molecule agonists of the TGF-beta/Smad signaling pathway - cell viability counter screen (AID 1346829). Note: top concentration of the series differs between compounds; nearly all actives have a fitted effect of over 45% in size. In short, it runs like this:
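CellTiter-Glo luminescence readout; SBE-bla HEK 293T cells, overnight plating, compound 5 hr at 37 C/5% CO2, then bla substrate 2 hr RT, then CellTiter-Glo 30 min RT.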

The target of experiment [17] is Progesterone receptor (Homo sapiens) (UniProt P06401). The experiment is described as follows: qHTS assay to identify small molecule agonists of the progesterone receptor (PR) signaling pathway (AID 1346784; calls by dose curve; note: nearly all actives have a fitted effect of over 30% in size). In short, it runs like this:
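Fluorescence from LiveBLAzer B/G FRET substrate cleavage (2 hr, RT) reported PR activation in PR-UAS-bla HEK 293T cells treated 16 hr at 37C/5% CO2 with compounds; medium contained 2% charcoal-stripped FBS.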

Experiment [18] deals with Androgen receptor (Homo sapiens) (UniProt P10275). The experiment is described as follows: qHTS assay to identify small molecule agonists of the androgen receptor (AR) signaling pathway in the presence of an antagonist (AID 1259381; calls by dose curve; note: nearly all actives have a fitted effect of over 15% in size). In short, it runs like this:
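MDA-kb2 human breast carcinoma cells carrying an MMTV-luciferase reporter (AR- and GR-responsive) were treated with compounds at 15 concentrations plus 3.0uM final nilutamide for 16hr at 37C without CO2; luminescence was read after ONE-Glo addition.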

Experiment [19] is described as follows: qHTS assay to identify small molecule agonists of the progesterone receptor (PR) signaling pathway - cell viability counter screen (AID 1346799; calls by dose curve; note: nearly all actives have a fitted effect of over 45% in size). In short, it runs like this: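 In parallel with the beta-lactamase readout, cytotoxicity toward PR-UAS-bla HEK293T cells was measured by CellTiter-Glo luminescence following 16 hr compound incubation in 2% charcoal-stripped FBS medium.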

Experiment [20] can be described thus: qHTS assay to identify small molecule antagonists of the sonic hedgehog signaling (Shh) pathway (AID 1259369; calls by dose curve; note: nearly all actives have a fitted effect of over 45% in size). In short, it runs like this:
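NIH/3T3-derived 3T3Gli1-Luc cells with stably integrated Gli1-Luc reporter were preincubated 4hr at 37 C, then given compounds in DMSO plus Shh conditioned medium and incubated 24hr. Firefly luciferase luminescence read after 30min reagent at room temperature.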

Structures are written as SMILES. Values without a mark were called inactive. Results filed as inconclusive are left out. Calls of active or inactive are those of the source. Unless noted, calls come from the whole dose curve; as a rule, active = well fitted curve in the direction sought with a large enough effect in the repeat runs; inconclusive = weak or mixed curves; inactive = no such curve, though single readings can be large; an effect the other way counts as inactive or inconclusive.

Thyrotropin receptor (Homo sapiens), sequence (P16473 whole entry, looked up): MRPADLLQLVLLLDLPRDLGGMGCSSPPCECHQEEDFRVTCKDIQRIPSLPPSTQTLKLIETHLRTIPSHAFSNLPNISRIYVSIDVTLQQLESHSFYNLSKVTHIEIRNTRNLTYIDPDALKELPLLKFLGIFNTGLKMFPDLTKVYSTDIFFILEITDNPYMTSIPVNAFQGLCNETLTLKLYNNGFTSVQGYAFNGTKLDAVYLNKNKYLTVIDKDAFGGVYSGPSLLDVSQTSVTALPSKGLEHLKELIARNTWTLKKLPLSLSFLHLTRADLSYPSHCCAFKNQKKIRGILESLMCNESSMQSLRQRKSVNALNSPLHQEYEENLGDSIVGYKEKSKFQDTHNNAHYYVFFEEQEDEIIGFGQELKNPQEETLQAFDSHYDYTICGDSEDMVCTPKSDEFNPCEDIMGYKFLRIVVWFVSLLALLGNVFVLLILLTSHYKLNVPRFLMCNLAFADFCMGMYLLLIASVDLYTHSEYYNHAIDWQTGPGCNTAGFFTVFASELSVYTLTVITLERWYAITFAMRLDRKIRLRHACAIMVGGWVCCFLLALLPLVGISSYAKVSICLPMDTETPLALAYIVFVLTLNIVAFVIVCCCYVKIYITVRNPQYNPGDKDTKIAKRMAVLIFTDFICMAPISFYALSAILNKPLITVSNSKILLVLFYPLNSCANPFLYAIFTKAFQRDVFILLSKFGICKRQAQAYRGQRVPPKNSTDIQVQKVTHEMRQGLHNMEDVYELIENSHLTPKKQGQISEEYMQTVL
Estrogen receptor beta (Homo sapiens), sequence (Q92731 whole entry, looked up): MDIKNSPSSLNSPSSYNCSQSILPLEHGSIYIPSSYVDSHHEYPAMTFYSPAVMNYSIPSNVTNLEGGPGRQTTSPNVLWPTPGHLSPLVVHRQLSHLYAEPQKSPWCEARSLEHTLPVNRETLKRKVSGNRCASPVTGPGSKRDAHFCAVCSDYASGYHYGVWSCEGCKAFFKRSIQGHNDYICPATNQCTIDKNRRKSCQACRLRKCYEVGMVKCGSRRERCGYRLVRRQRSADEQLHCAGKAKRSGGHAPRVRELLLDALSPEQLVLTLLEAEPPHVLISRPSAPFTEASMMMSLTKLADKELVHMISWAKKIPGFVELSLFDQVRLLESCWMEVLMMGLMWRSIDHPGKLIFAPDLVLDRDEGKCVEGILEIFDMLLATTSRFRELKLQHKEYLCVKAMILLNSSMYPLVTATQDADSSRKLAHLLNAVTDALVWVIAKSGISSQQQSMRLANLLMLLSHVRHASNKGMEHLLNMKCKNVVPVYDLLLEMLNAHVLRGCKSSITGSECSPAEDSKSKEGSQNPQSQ
Progesterone receptor (Homo sapiens), sequence (P06401 whole entry, looked up): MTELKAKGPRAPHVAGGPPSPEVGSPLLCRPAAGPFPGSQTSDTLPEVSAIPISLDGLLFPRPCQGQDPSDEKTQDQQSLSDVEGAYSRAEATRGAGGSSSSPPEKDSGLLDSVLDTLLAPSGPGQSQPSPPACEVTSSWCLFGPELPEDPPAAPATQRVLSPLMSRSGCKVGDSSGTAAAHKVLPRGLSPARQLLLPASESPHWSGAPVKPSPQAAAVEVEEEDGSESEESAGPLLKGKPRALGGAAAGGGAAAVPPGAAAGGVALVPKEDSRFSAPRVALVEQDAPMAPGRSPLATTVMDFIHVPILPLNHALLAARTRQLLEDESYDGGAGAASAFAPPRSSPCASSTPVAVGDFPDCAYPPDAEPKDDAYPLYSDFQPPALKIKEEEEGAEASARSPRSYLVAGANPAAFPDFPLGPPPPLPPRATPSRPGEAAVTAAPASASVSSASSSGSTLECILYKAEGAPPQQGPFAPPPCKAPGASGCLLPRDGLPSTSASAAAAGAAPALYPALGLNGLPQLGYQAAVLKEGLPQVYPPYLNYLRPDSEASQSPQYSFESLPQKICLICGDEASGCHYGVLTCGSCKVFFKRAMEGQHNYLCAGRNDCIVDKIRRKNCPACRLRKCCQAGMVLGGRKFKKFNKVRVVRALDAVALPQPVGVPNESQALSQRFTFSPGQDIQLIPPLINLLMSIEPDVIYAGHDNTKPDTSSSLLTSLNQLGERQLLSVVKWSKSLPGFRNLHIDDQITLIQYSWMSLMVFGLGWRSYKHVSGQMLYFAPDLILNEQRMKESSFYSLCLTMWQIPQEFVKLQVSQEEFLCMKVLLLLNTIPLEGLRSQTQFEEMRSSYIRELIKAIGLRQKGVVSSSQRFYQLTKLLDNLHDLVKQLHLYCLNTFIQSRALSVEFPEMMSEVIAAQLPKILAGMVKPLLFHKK
Estrogen receptor (Homo sapiens), sequence (P03372 whole entry, looked up): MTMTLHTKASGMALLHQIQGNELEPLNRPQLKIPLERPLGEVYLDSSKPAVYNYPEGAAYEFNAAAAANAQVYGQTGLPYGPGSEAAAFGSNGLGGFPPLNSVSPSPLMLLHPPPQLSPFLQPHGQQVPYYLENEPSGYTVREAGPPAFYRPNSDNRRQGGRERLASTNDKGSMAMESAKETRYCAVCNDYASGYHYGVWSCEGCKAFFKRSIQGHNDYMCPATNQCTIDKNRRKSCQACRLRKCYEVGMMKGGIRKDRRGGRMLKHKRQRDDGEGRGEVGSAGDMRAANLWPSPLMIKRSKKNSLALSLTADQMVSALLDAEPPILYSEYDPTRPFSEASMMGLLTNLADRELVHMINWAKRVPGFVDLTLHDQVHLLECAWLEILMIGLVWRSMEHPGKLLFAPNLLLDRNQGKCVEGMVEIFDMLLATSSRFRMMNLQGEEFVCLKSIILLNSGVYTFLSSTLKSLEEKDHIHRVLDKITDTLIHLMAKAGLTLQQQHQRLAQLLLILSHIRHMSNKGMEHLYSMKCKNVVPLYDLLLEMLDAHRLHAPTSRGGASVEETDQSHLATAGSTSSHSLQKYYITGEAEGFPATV
Androgen receptor (Homo sapiens), sequence (P10275 whole entry, looked up): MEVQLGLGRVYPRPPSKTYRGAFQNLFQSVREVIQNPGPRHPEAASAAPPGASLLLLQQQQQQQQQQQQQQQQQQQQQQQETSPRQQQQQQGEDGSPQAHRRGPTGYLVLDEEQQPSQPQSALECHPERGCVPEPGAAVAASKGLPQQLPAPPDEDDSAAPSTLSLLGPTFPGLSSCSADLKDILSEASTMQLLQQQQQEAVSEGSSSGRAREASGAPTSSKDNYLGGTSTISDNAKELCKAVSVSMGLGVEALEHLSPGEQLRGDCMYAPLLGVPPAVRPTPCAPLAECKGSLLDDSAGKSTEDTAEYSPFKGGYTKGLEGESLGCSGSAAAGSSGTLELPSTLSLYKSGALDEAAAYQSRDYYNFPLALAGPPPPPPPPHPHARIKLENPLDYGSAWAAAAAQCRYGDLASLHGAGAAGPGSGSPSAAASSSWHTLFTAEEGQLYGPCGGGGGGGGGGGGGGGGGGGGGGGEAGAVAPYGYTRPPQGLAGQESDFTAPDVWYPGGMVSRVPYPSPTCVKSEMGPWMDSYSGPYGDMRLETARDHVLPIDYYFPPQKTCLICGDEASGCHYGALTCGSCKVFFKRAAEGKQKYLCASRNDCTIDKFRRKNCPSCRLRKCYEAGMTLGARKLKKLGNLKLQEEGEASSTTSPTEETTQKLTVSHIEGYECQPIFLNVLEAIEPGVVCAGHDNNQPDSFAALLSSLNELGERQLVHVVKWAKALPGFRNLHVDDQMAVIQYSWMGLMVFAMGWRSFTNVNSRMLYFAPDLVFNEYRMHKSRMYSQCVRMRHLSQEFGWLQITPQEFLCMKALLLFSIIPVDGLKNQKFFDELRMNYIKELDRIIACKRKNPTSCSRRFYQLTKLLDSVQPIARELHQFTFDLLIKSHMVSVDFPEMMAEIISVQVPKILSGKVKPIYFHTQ

With `OCCC(F)(F)C(F)(F)C(F)(F)C(F)(F)C(F)(F)C(F)(F)F`, the call in [1], in [2], in [3], in [5], in experiment [6] and in experiment [8] was inactive. Moreover, the result in [10], in experiment [11], in experiment [12], in experiment [14], in experiment [15] and in experiment [16] was inactive. Moreover, the Potency entry in experiment [4], in [7], in experiment [9] and in experiment [13] was “inactive” in each case.
On to `CN(C)CCC[C@@]1(c2ccc(F)cc2)OCc2cc(C#N)ccc21`, for which the result in [1], in [2], in experiment [3], in [6], in experiment [10] and in [11] was inactive. In addition, the result in [12] was inactive. For the same molecule, the Potency result in experiment [9], in [17] and in [13] was “inactive” throughout.
With `O=C(c1ccccc1)c1cccc(O)c1`, the result in experiment [1], in [2], in experiment [3], in [6], in [18] and in experiment [8] was inactive. For the same molecule, the outcome in experiment [10], in experiment [11], in experiment [12], in experiment [15] and in experiment [16] was inactive. Further, the Potency in experiment [4] is 12.4 µM (active). The Potency entry in [7], in [17] and in experiment [19] was “inactive” each time.
For `CC(CN1CC(=O)NC(=O)C1)N1CC(=O)NC(=O)C1` (configuration not stated), the molecule was classed as inactive in experiment [1], in experiment [2], in experiment [3], in experiment [5], in experiment [6] and in experiment [8]. The outcome in experiment [12] and in experiment [15] was inactive. Moreover, the Potency entry in experiment [4], in experiment [7], in experiment [9], in experiment [17], in experiment [13] and in experiment [19] was “inactive” each time.
Regarding `Cc1nc2ccc(Cl)cc2[nH]1`, the molecule was classed as inactive in [1], in experiment [2], in [3], in experiment [5], in [6] and in experiment [8]. In addition, the call in experiment [10], in experiment [12], in experiment [14] and in [16] was inactive. Also, the Potency entry in experiment [4], in experiment [7], in experiment [9], in [17], in [13] and in experiment [19] was “inactive” throughout.
For `CCNC(=O)C(C)OC(=O)Nc1ccccc1` (configuration not stated), the call in experiment [1], in experiment [2], in experiment [3], in experiment [5], in experiment [6] and in experiment [8] was inactive. Besides, the outcome in experiment [10], in [11], in experiment [12], in experiment [15] and in [16] was inactive. For the same molecule, the Potency entry in experiment [4], in experiment [7], in experiment [9], in [13] and in experiment [19] was “inactive” each time.
Regarding `CC(C)(O)CCCC1=CCC(C=O)CC1` (configuration not stated), the molecule was classed as inactive in experiment [1], in [2], in experiment [3], in [10], in experiment [11] and in [12]. Also, the outcome in [14], in [15] and in experiment [16] was inactive. Besides, the Potency entry in experiment [20], in experiment [7], in experiment [9], in experiment [17], in experiment [13] and in [19] was “inactive” throughout.
As to `O=C1Nc2ccccc2C1=O`, the outcome in experiment [1], in experiment [2], in experiment [3], in [5], in [6] and in experiment [8] was inactive. Moreover, the outcome in [10], in experiment [11], in experiment [12], in experiment [15] and in experiment [16] was inactive. Also, the Potency result in experiment [4], in experiment [17], in experiment [13] and in [19] was “inactive” in each case.
